# Measurements taken from the supplement of paper PMC10338343.
# ± gives the standard deviation. Over roughly 6,600 sequences, “pre-steady-state target cleavage rate” has its median near 0.07; the highest 2% begin near 0.72. Many of the other results were omitted from the sample, so the highest values are more common in it than they were.
# Tested on: MIWI (PIWIL1) piRISC loaded with Kctd7 piRNA (30 nt)
# Assay: pre-steady-state target cleavage rate (min^-1); MIWI and MILI are mouse PIWI proteins and EfPiwi is from a freshwater sponge; tags in brackets are library labels; higher = faster piRNA-guided slicing of the target
# Details: guide: Kctd7 piRNA 5'p-UGUUAAUCUCUCAGAGAAGGUGACAGUGAU; auxiliary factor: 500 nM mouse GTSF1
# Outline: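 Active affinity-purified piRISC (1 nM) loaded with one synthetic guide was mixed with a transcribed, DNA-blocked target RNA library (0.1 nM), with or without 500 nM GTSF1 partner protein, in HEPES–potassium acetate buffer at 33 °C for 0–8 or 0–960 min. Uncleaved targets were sequenced, normalised to depth and to weakly complementary targets, and pooled across three trials, with k3 capped at 0.0001 min^-1. The pre-steady-state cleavage rate was determined with a burst-and-steady-state fit.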
row,Sequence,pre-steady-state target cleavage rate
1,UAGUGACUCACGUUCUCUGAGAGUUUAACA,0.0255 ± 0.006
2,UAGACUGUCACCUUCUCUGAGAGAUAAUCA,0.0918 ± 0.018
3,UAGUGCGUCACCUUCUCUGAGAGAUUAACA,0.623 ± 0.04
4,UUCACUGUCAACUUCUCUGAGAGAUUAACA,0.668 ± 0.028
5,UACACUGUCACCUUCUCUGAGGGAUUAACA,0.611 ± 0.033
6,UACACUGACACCUUCUCUGAGAGUUUAACA,0.904 ± 0.3
7,UAGACUGUCACCUUCUGUGAGAGAUAUUGA,0.0117 ± 0.004
8,UAGUGACAGUCCCUUCUCUGAGAGAUUAACA,0.611 ± 0.046
9,UAGUGAGUGACCUUCUCAGAGAGAUUAACA,0.226 ± 0.026
10,AUCACUUGUCACCUUCUCUGAGAGAUUAACA,0.754 ± 0.12
11,UACACUGUCACCUUCUCUGAGACUUUAUGA,0.00869 ± 0.0047
12,AUCACUGUCACCUUCUCUGAGAGAUUAACU [g2:g30:cont:t1U],0.526 ± 0.057
13,UUCACUGUCUACCUUCUCUGAGAGAUUAACA,0.208 ± 0.022
14,UAGACUGUCACUUCUCUGAGAGAUUAACA,0.466 ± 0.041
15,UAGUCUGUCACAUUCUCUGAGAGAUUAACA,0.607 ± 0.03
16,AUCACUGUCACCUUCUCUGAGAGAAUUAACA,0.738 ± 0.13
17,UAGUGACUCACCUUCUCUGAGAGAUUAACC [g2:g23:cont:t1C],0.303 ± 0.032
18,UAGUGUGUCACCUUCUCUGAGACUUUAUGA,0.00826 ± 0.0044
19,UAGUGAGUCACCUUCUCUGAGAGAAUAUCA,0.124 ± 0.041
20,UAGAGUGUCACCUUCUCUGAGAGAUUAACA,0.72 ± 0.035
21,UAGUGACUCACCUUCUCUGAGUGAUAAACA,0.0392 ± 0.007
22,UAGUCUGUCACCUUCUCUGAGAGAUAUUCA,0.211 ± 0.045

row,Sequence,pre-steady-state target cleavage rate
1,UAGACUGUCACCUUCUCUGAGAGAUUAAA,0.141 ± 0.018
2,UACAGUGUCACCUUCUGUGAGAGAUUAACA,0.662 ± 0.028
3,UACACUGAGACCUUCUCUGAGAGAUAUUGA,0.0195 ± 0.0074
4,AUCACUGUCACCUUCUCUGAGAGAUUAACC [g2:g30:cont:t1C],0.387 ± 0.032
5,UAGUCUGUCACGCUUCUCUGAGAGAUUAACA,0.506 ± 0.025
6,UUCAGUGUCACCUACUCUGAGAGAUUAACA,0.509 ± 0.033
7,UUCACUGUCUCGUUCUCUGAGAGAUUAACA,0.631 ± 0.035
8,AUCACUGUCACCUUCUCUGAGGGAUUAACA,0.75 ± 0.041
9,AUCACUGUCACCAUCUCUGAGAGAUUAACA,0.795 ± 0.048
10,UUCACUCAGACCUUCUCUGAGAGAUUAUGA,0.0052 ± 0.0036
11,UAGACUGUACACCUUCUCUGAGAGAUUAACA,0.779 ± 0.055
12,AUCACUGUCAGCUUCUCUGAGAGUUUAACA,0.149 ± 0.018
13,AUGUCUGUCACCUUCUCUGAGAGAUUAACA,0.604 ± 0.024
14,UACACUGUCACCUUCUCUGUCAGAUUAACA,0.0245 ± 0.008
15,UAGACUGUCGCCUUCUCUGAGAGAUUAACA,0.822 ± 0.064
16,AUCACUGUCACCUUGUCUGAGAGAUUUACA,0.799 ± 0.14
17,UAGUCUCACACCUUCUCUGAGAGAUUAUGA,0.0207 ± 0.0066
18,UACACUGUCACCUUCUCUGAGAGAUUAACG [g2:g28:cont:t1G],0.566 ± 0.047
19,AUCACUGUCACCUUCUUCUGAGAGAUUAACA,0.212 ± 0.046
20,UAGACUGUCAGCUUCUCUGAGAGAUUAAGA,0.0909 ± 0.017
21,UACGCUGUCACCUUCUCUGAGAGAUUAACA,0.745 ± 0.038
22,UAGUGACUCACCUUCUCUGACAGAUUAACA,0.393 ± 0.048
